# The entries come from a sample that favours hits as a whole.
# VACV mCherry inh: vaccinia inhibition (mCherry reporter); Vaccinia virus mCherry reporter infection, fluorescence; Potency, µM (series often up to 36.5 µM), without a hit: at the top dose activity change, negative = inhibition, actives largely listed as inhibitors; hit rate 0.63% among 310,000; AID 720579; calls by dose curve; tested in A549 cells; also: potency is read from the fitted curve at half-maximal effect; % is scaled to controls: 0 for no effect and ±100 for the full control effect; nearly all actives have a fitted effect of over 35% in size
# CHX counter: affects cycloheximide protein synthesis inhibition readout, counter-screen. max response, %. hit rate 12% among 300,000. cell reporter, cycloheximide protein synthesis inhibition counterscreen; in the data active = max response mostly above about 13%, no sharp cut-off; inactive = mostly below about 14%; also: read at 38.3 µM for the half of the compounds with a filed dose; 0% is about no effect
# Vaccinia Venus: vaccinia inhibition (Venus reporter). Vaccinia virus Venus reporter expression, fluorescence. Potency, µM (doses to about 36.5 µM), without a hit: at the highest dose activity change, negative = inhibition, most hits filed as inhibitors. AID 720580. hit rate 0.46% among 330,000; calls by dose curve; tested in A549 cells; also: potency is read from the fitted curve at half-maximal effect; % is scaled to controls: 0 for no effect and ±100 for the full control effect; nearly all actives have a fitted effect of over 30% in size
# LASV entry inh: Lassa virus entry inhibition | Lassa virus pseudotype entry inhibition, cell reporter | Potency, µM (top dose mostly 37.9 µM), for the others: top-dose activity change, negative = inhibition, actives largely listed as inhibitors | hit rate 1.2% among 300,000 | AID 540256; calls by dose curve; tested in HEK293 cells; also: potency is read from the fitted curve at half-maximal effect; % is scaled to controls: 0 for no effect and ±100 for the full control effect; nearly all actives have a fitted effect of over 50% in size
# MARV entry inh: Marburg virus entry inhibition | Potency, µM (doses to about 37.8 µM), inactives show at the top dose activity change, negative = inhibition, usual class: inhibitors | Marburg virus pseudotyped entry inhibition, cell reporter | AID 540276 | hit rate 1.8% among 300,000; calls by dose curve; tested in HEK293 cells; also: potency is read from the fitted curve at half-maximal effect; % is scaled to controls: 0 for no effect and ±100 for the full control effect
# Shiga inhibitor: Shiga toxin inhibition. hit rate 9.2% among 290,000. AID 2315. Vero cells, Shiga toxin protein synthesis inhibition reporter. inhibition, % at 38.7 µM; in the data active = inhibition mostly above about 28%, no sharp cut-off; inactive = mostly below about 43%; also: 0% is about no effect
# Starred values were filed as active, the others as inactive; i = inactive; ? = inconclusive; / = no result given; + = active, no number; [ ] = another dose, or the depositor's remark.
SMILES,VACV mCherry inh,CHX counter,Vaccinia Venus,LASV entry inh,MARV entry inh,Shiga inhibitor
CC(C)N(C(=O)Cn1cc(SCC(=O)Nc2ccccc2F)c2ccccc21)C(C)C,-7%,/,-11%,14%[46.1 µM],/,/
O=C(c1ccc(S(=O)(=O)N2CCCC2)cc1)N1CCCc2ccccc21,/,2,-19%,3%,-16%[46.1 µM],30
CC(C)(C)OC(=O)N1CCC(c2c(C(=O)Nc3ccc4c(c3)OCCO4)cnn2-c2ccc(Cl)cc2)CC1,-7%,/,-22%,-1%[46.1 µM],/,/
CCn1cnc2cc(NCc3ccccc3Cl)ccc21,-23%,36*,-20%,5%,21%,67*
CCc1nc2sc3ccccc3c(=O)c2c(=O)n1Cc1ccc(OC)cc1,16%,-2,-9%,?,?,14
O/C(=C\c1ccc2ccccc2n1)c1ccc(O)cc1O,-11%,33*,4%,?,7.1µM*,39*
COc1ccc(-c2cn3cccnc3n2)cc1NC(=O)c1c(F)cccc1F,-13%,/,-5%,?,/,/
Cc1cc(N)n(-c2ccc3ccccc3c2)n1,/,18*,/,-3%,-28%,43*
O=C(Nc1cccc(F)c1)c1ccc(S(=O)(=O)N2CCCCC2)cc1,-12%,11,-25%,-9%,?,8
Cc1cccc(OCC(=O)N2CCc3ccccc3C2)c1,i,27*,-1%,-3%,?,33*
CCc1ccc2c(c1)c(=O)c(S(=O)(=O)c1ccccc1)cn2CC(=O)Nc1cc(C)ccc1C,0%,/,-7%,17%[46.1 µM],5%[46.1 µM],/
CN(C)CCCNc1ncnc2oc(-c3ccccc3)c(-c3ccccc3)c12,-19%,-5,?,?,8.9µM*,-13
COc1cc(-c2cccc(Cl)c2)cc2c1OCCN(C(=O)CCn1ccc(C)n1)C2,-25%,/,-7%,/,/,/
O=C(NCCc1nnc2ccccn12)c1cccs1,/,36*,/,/,/,51*
O=C(Nc1cccc2cccnc12)c1cccs1,/,37*,/,/,/,79
O=C(NCc1ccccn1)C(=O)N/N=C/c1ccc2c(c1)OCO2,/,16,/,/,/,50*
Cc1ccc(CNC(=O)C(=O)NCC2OCCN2S(=O)(=O)c2ccc(C)cc2)cc1 (stereo not drawn),-7%,-1,-30%,?,-29%,-25
Cc1ccc(NC(=O)c2cc(C)nc3ccccc23)c(Br)c1,-26%,-3,-15%,-2%,-6%,/
C=CCc1c(C)[nH]c2ccc(C)cc2c1=O,i,31*,-3%,20%,8%,70*
O=[N+]([O-])c1ccc(CSc2ccc(-c3ccccn3)nn2)cc1,-8%,-1,-15%,-1%[46.1 µM],14%[46.1 µM],20
CN(CC(=O)Nc1cccc(F)c1)C(=O)CNC(=O)Cc1cccc2ccccc12,-27%,/,-18%,5%,5%,/
Cc1cc(C)nc(NC(=O)c2ccc(Br)s2)n1,/,1,/,/,/,/
Fc1ccc(C2c3[nH]c4ccccc4c3CCN2Cc2cccn2-c2ncccn2)cc1 (stereo not drawn),4.5µM*,-2,24%,?,?,1
CCCOc1ccc(-c2cn3ccccc3n2)cc1[N+](=O)[O-],-13%,134*,-25%,?,?,+
O=C(COc1ccc2ccccc2c1)NNC(=O)C(=O)Nc1ccccc1,0%,-3,-19%,11%[46.1 µM],3%[46.1 µM],25
SMILES,VACV mCherry inh,CHX counter,Vaccinia Venus,LASV entry inh,MARV entry inh,Shiga inhibitor
COc1ccc(Nc2cc(C)nc(NCc3ccccc3)n2)cc1,-7%[7.34 µM],1,-9%[7.34 µM],?,?,22
CCS(=O)(=O)c1ccc2oc(Nc3ccc(OC)c(OC)c3)nc2c1,?,17,-11%,-10%,-2%[46.1 µM],16
Cc1ccc(C)c(NC(=O)CSc2cccc3cccnc23)c1,-12%,-1,-7%,4%,-4%,-8
Fc1ccc(NC(=S)Nc2cccc3ccccc23)cc1F,/,46*,/,/,/,45*
O=C(O)C/C(=C\c1ccc(Cl)cc1)c1nc2ccccc2o1,-7%,-1,9%,-4%,24%[46.1 µM],-4
Cc1cc(C)nc(SCC(=O)c2ccc(F)cc2)n1,/,17*,/,/,/,31*
NC(=O)c1c(NC(=O)c2ccccc2)sc2c1CCC2,-4%,64*,-18%,?,-8%[46.1 µM],78*
COCCCNC(=S)NC(=O)c1ccc(C)cc1,3%,78*,6%,?,?,123*
Cc1ccc(/C=C/C(=O)NCc2cccs2)o1,i,18*,-9%,?,-13%,91*
Cc1nn(C)c(N)c1[N+](=O)[O-],/,-3,/,/,/,34
CCc1ccc(OCC(=O)N2CC(C(N)=O)Oc3ccccc32)cc1 (stereo not drawn),-7%,7,1%,3%,14%[46.1 µM],22
CCc1ccc([C@@H]2CC(=O)[C@@H]3CN(S(=O)(=O)c4ccc(Cl)cc4)[C@H](c4ccc(C)cc4)C[C@@H]3N2S(=O)(=O)c2ccc(C)cc2)cc1,18%,/,-6%,/,/,/
O=C(OCC(=O)N1CCc2ccccc2C1)c1cccnc1Cl,i,36*,-17%,27%,10%,114*
Cc1cc(OCC(=O)N2CCCC2)cc(C)c1Cl,-17%,9.4*,-11%,-11%,-4%,-2
COc1ccccc1CN1CCC2(CC1)c1ccccc1[C@@H](NC(=O)c1ccco1)[C@@H]2OC,i,/,-29%,/,/,/
Cc1nc(SCCOc2ccc(F)cc2)c2ccccc2n1,/,25*,/,4%,9%,79*
Cc1ccc(S(=O)(=O)/N=C(/Nc2ccccc2C)c2ccccc2)cc1,-22%,/,-8%,-7%[46.1 µM],-14%[46.1 µM],/
COc1ccc(-c2noc(CN(C)Cc3ccccc3)n2)c(OC)c1OC,/,15*,/,/,/,20
Cc1cc(C)cc(NC(=S)/N=C(\N)Nc2nc(C)c3ccccc3n2)c1,?,-5,-19%,6%,?,-7
CCOc1ccc(Cc2n[nH]c(=S)n2N)cc1,-14%,5,-6%,9%,2%,6
Cc1cnc(CNC(=O)c2ccc3oc(Cc4ccccc4)nc3c2)[nH]1,/,21,/,/,/,12
Nc1ccc(-c2cc3ccccc3[nH]2)cc1,-19%,/,-9%,/,/,/
O=C(Nc1ccc(NC(=O)c2cc3ccccc3o2)cc1)c1ccccc1,-14%[7.34 µM],/,-5%[7.34 µM],5%[46.1 µM],/,/
O=C(COC(=O)c1ccc(Br)cc1)NCC1CCCO1 (stereo not drawn),i,/,-15%,15%,-1%,/
CCc1ccc(NC(=O)CSc2nc(=O)n(CCN(C)C)c3c2CCCC3)cc1,?,/,-13%,?,13µM*,/
Cc1ccc(-c2nc3ncccc3n2O)cc1,/,8,/,/,/,27
COc1cccc(OC)c1C(=O)Nc1nc2cc3c(cc2s1)OCO3,i,-2,-4%,23%[46.1 µM],0%[46.1 µM],16

# Screening data as filed in PubChem BioAssay.
